Out of some 69,000 compounds screened, about 8,600 (12%) showed an effect of 50% or more. What follows is part of a selection rich in strong results, with near analogues and random picks from the rest.
test system: Plasmodium berghei; test: Screen against P. berghei liver stage (PbLuc), transformed with Luciferase, at 10uM; type: functional, HepG2; conditions: tested at 10 uM

Point of comparison: `COCCN1C[C@@H]2CN(Cc3cccc(F)c3)CCC[C@]2(C(=O)O)C1`, INHIBITION -1.64%. Against it:
- O[C@@H]1CC(CNCC2CC2)(COc2cccnc2)C[C@@H]1O (stereo partly specified) — higher, 51%
- COc1ccc(CNCC2(COc3cccnc3)C[C@@H](O)[C@@H](O)C2)cc1 (stereo partly specified) — higher, 25.3%
- COCC(=O)NCC1(COc2cnccn2)C[C@@H](O)[C@@H](O)C1 (stereo partly specified) — higher, 7.31%
- O[C@@H]1CC(CNCC2CCCC2)(COc2cccnc2)C[C@@H]1O (stereo partly specified) — lower, -23.9%
- O=c1c(NCCc2ccc(O)cc2)c(NCc2ccncc2)c1=O — higher, 32.1%
- CC(C)c1noc(-c2ccc(NC(=O)NCC(O)C(C)C)cc2)n1 (stereo unspecified) — lower, -132%
- Cc1ccc(OCCC(=O)NC2CCc3nc(C)cn3C2)cc1 (stereo unspecified) — higher, 5.53%
- Cc1ccc(C(=O)NS(=O)(=O)Cc2ccccc2)cc1S(C)(=O)=O — higher, 1.98%
- CC(C)Cc1cc(C(=O)N2CCC(C(=O)N3CCOCC3)CC2)on1 — higher, 31.2%
- COC(=O)C1CCCN1C(=O)c1cc(CC(C)C)no1 (stereo unspecified) — lower, -4.51%
- CC(C)Cc1cc(C(=O)N2CCC[C@H]2C(=O)N2CCOCC2)on1 — higher, 68%
- CN(C)Cc1nc(C2(NC(=O)Nc3ccccc3)CCCC2)no1 — lower, -20.1%
- O=c1c(-c2ccnc(NC3CCCCC3)n2)cnc2sc(Cl)cn12 — higher, 29.3%
- CCOc1ncccc1NC(=O)N1CCN(c2cccc(C)c2C)CC1 — higher, 90.4%
- CCOc1ncccc1NC(=O)N1CCN(c2ccc(O)cc2)CC1 — lower, -5.845%
- CCOc1ncccc1NC(=O)N1CCOCC1C (stereo unspecified) — higher, 52.2%
- Cc1nn(C(C)C)c(C)c1NC(=O)c1ccncc1 — higher, 26.8%
- CCOc1ncccc1NC(=O)Nc1c(C)nn(C(C)C)c1C — higher, 56.8%
- COc1ccc(Oc2ncccc2NC(=O)N2CCOCC2C)cc1 (stereo unspecified) — higher, 28.7%
- CCOc1ncccc1NC(=O)NCC(C)O (stereo unspecified) — higher, -1.14%
- CCOc1ncccc1NC(=O)N1CCCCCC1 — higher, 22.3%
- COc1ncccc1NC(=O)N1CCOCC1C (stereo unspecified) — higher, 45.4%
- CN(Cc1ccc(N2CCOCC2)cc1)C(=O)Cn1cccnc1=O — higher, 7.08%
- CC(=O)N1CCC(c2[nH]ncc2S(C)(=O)=O)CC1 — higher, 4.41%
- CNc1nc2cn(CCc3ccccc3)c(=O)c-2c[nH]1 — lower, -32.1%
- Cc1noc(C)c1CN1CCc2c(CNc3nccs3)n[nH]c2C1 — higher, 46.6%
- CC(NC(=O)NC1CC1)c1nc(-c2ccccc2)cs1 (stereo unspecified) — higher, 11.5%
- O=S(=O)(NC1CCCCC12OCCO2)c1cc(F)cc(F)c1 (stereo unspecified) — higher, 6.83%
- CN(Cc1cnn(C)c1)C(=O)c1cc(C(F)(F)F)n(C)n1 — higher, 36.6%
- N#Cc1cccc(N2CCCC3(C2)CN(c2ncccn2)CCO3)n1 (stereo unspecified) — higher, 42.3%
- N#Cc1cccc(N2CCCC3(CNCCO3)C2)n1 (stereo unspecified) — higher, 51.2%
- N#Cc1cccc(N2CCOC3(CNCCOC3)C2)n1 (stereo unspecified) — higher, 32.7%
- Cc1nn(C)c(C)c1CN1CCN(CC2(O)CCCN(C)C2)CC1 (stereo unspecified) — higher, 20.9%
- O=C1NC(c2cnc(C3CCC3)s2)Nc2ncccc21 (stereo unspecified) — lower, -44.2%
- Cc1ccc(NC(=O)Cn2ncc(SCC(N)=O)c(Cl)c2=O)c(F)c1 — higher, 64.5%
- Cc1cccc(NC(=O)CNC(=O)Cn2ncc(Cl)c(Cl)c2=O)c1C — higher, 5.14%
- Cc1ccc(NC(=O)Cn2ncc(SCC(N)=O)c(Cl)c2=O)cc1 — higher, 30.5%
- Cc1cccc(NC(=O)Cn2ncc(SCC(N)=O)c(Cl)c2=O)c1C — higher, 50.5%
- CNC(=O)CSc1cnn(CC(=O)Nc2cccc(Cl)c2C)c(=O)c1Cl — higher, 45.7%
- Cc1cc(NC(=O)Cn2ncc(SCC(N)=O)c(Cl)c2=O)ccc1Br — higher, 49.7%
- CC(=O)N1CCCCC12CCCN(Cc1ccco1)C2 (stereo unspecified) — higher, 28.4%
- CCC[C@@H]1CN(Cc2ccccc2SC)C[C@H]1NC(C)=O — lower, -7.53%
- CC(C)(NC(=O)c1ccc(-c2ccccc2F)s1)C(N)=O — lower, -29%
- CN(C)S(=O)(=O)N1C[C@H]2CC[C@@H](C1)N(Cc1cccc(C#N)c1)C2 — lower, -6.88%
- O=C(Cn1ccc2ccccc21)NCc1ccc(C(=O)O)cc1 — higher, 15.8%
- CN1CCN(C(=O)c2nnc3ccc(Cl)cc3n2)CC1 — higher, 1.04%
- COC(=O)C1CCN(C(=O)c2nnc3ccc(C)cc3n2)CC1 — higher, 49.9%
- COC(=O)C1CCN(C(=O)c2nnc3ccc(Cl)cc3n2)CC1 — higher, 52.4%
- CCc1nc(C(=O)N2CCCC2)nn1-c1c(Cl)cccc1Cl — higher, 48.4%
- CC(NC1CCN(CC(=O)N(C)C)CC1)c1cnn(C(C)C)c1 (stereo unspecified) — higher, 19.8%
- Cc1cc2cc(CNC3CCN(CC(=O)N(C)C)CC3)oc2cc1C — higher, 53.9%
- Cc1cc2cc(CNC3CCN(CC4CCOC4)CC3)oc2cc1C (stereo unspecified) — higher, 48.5%
- Cc1cc(Cl)cc(C)c1CNC1CCN(CC(=O)N(C)C)CC1 — higher, 56.1%
- Cc1cc2cc(CNC3CCN(S(C)(=O)=O)CC3)oc2cc1C — higher, 49.6%
- Cc1nc(-c2c(C)noc2C)cc(C2CCN(CC(=O)N(C)C)CC2)n1 — higher, 13.8%

Reference: ChEMBL document CHEMBL4513216, “Probing the Open Global Health Chemical Diversity Library for Multistage-Active Starting Points for Next-Generation Antimalarials” (ACS Infect Dis, 2020)
